# Molecular target: Left-right determination factor 2 (Homo sapiens) (UniProt O00292)
# Test: small molecules binding LEFTY2 protein – biochemical, small-molecule microarray, 635 nm fluorescence scan, primary screen (AID 1110)
# Settings: higher = more signal
# Chain of Left-right determination factor 2 (Homo sapiens) (O00292 whole entry, looked up): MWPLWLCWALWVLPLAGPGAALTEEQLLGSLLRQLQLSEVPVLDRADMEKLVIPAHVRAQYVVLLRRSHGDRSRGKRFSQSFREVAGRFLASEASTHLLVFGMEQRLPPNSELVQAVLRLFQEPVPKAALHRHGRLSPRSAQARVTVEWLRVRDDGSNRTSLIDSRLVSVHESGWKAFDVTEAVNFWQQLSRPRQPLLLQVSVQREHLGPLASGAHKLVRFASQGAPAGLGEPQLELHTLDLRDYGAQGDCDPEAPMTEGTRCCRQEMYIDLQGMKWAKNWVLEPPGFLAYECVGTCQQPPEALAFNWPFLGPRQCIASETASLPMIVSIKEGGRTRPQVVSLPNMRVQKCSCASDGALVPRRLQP
row,SMILES,composite z-score
1,C=CCC(OC(C)=O)[C@@H]1[C@@H](N(Cc2cccc3ccccc23)C(=O)c2cccc3ccccc23)c2cc(OCCCO)ccc2N1C(=O)Cc1ccc2ccccc2c1 (stereo partly specified),-0.277
2,COc1ccc(C(O)C2C=CC3C(=O)N(C)C(=O)C3N2Nc2ccc([N+](=O)[O-])cc2[N+](=O)[O-])cc1OCc1ccccc1 (stereo unspecified),-0.0506
3,COCCOC(=O)N1C(=O)[C@@]2(c3cc(C#CCC(C(=O)OC)C(=O)OC)ccc31)[C@H](C(=O)N1CCc3cc(OC)c(OC)cc3C1)[C@H]1C(=O)O[C@H](c3ccccc3)[C@H](c3ccccc3)N1[C@@H]2c1ccc(O)cc1,1.17
4,C=CCNC(=O)[C@@H]1[C@H]2C(=O)O[C@H](c3ccccc3)[C@H](c3ccccc3)N2[C@H](c2ccc(O)cc2)[C@@]12C(=O)Nc1ccc(C#CC3(O)CCCCCC3)cc12,0.0712
5,COCCOC(=O)N1C(=O)[C@@]2(c3ccccc31)[C@H](C(=O)N1CCCCCCC1)[C@H]1C(=O)O[C@H](c3ccccc3)[C@H](c3ccccc3)N1[C@@H]2c1ccc(O)cc1,1.17
6,N#Cc1ccc(C(O)C2C=CC3C(=O)NC(=O)C3N2Nc2ccccn2)cc1 (stereo unspecified),0.286
7,CC(C)C[C@H]1NC(=O)[C@@]23C(=O)N[C@@H](Cc4ccccc4)C2[C@H](C)[C@@]2(C)O[C@H]2C3/C=C/C/C=C\CNC(=O)[C@@H]2CCCN2C1=O (stereo partly specified),0.459
8,CCCC[C@@H]1C[C@H]1[C@@H](NC(=O)Cc1ccccc1)c1ccc(Cl)cc1,-0.496
9,NC(=O)N1C(=O)C2C(C1=O)C1C=C(CCCO)C2C(c2ccc(CN3CCCC3)cc2)N1Cc1cccc(OC(F)(F)F)c1 (stereo unspecified),0.565
10,CCOC(=O)C[C@H]1[C@H](OC(=O)c2ccc(C(=O)c3ccccc3)cc2)[C@@H](NC(=O)c2ccc3ccccc3c2)c2cc(OCCCO)ccc2N1C(=O)c1ccc2ccccc2n1,0.23
11,O=C1NC(=O)C2C1C=CC(C(O)c1ccc(F)cc1)N2Nc1ccccn1 (stereo unspecified),-0.0392
12,COc1ccc([Si](C)(C)[C@H]2[C@H](CC(=O)N3Cc4ccccc4C[C@H]3CO)O[C@@]3(C(=O)N(Cc4cccc(N5C(=O)c6cccc7cccc5c67)c4)c4ccccc43)[C@@H]2C)cc1,0.633
13,COC(=O)[C@@]1(Cc2ccccc2)[C@@H]2[C@@H](CC(=O)[C@H]2CC(=O)C(=O)N(C)C)CN1C(=O)c1ccccc1,-0.116
14,COC(=O)[C@]1(CO)N=C(c2ccc(OCCCO)cc2)O[C@@H]1c1ccccc1CN=[N+]=[N-],-0.266
15,CC(C)CNC(=O)[C@@H]1c2ccccc2C(=O)N(C(C)C)[C@H]1c1ccc(CO)cc1,-0.269
16,Cc1c(NC(=O)/C(C#N)=C/c2ccc(Cl)cc2)c(=O)n(-c2ccccc2)n1C,0.119
17,O=C1c2ccccc2[C@](Cc2ccccc2I)(C(=O)O)[C@H](c2ccc(CO)cc2)N1Cc1ccccc1,-1.04
18,CCC[C@@H]1C=C(C(=O)OCC)[C@H](c2ccccc2)N1S(=O)(=O)c1ccc(C)cc1,1.06
19,COCCOC(=O)N1C(=O)[C@@]2(c3cc(C#CCC(C(=O)OC)C(=O)OC)ccc31)[C@H](c1ccc(OCCO)cc1)N1[C@H](c3ccccc3)[C@H](c3ccccc3)OC(=O)[C@H]1[C@@H]2C(=O)N1CCCCCCC1,1.13
20,CCOC(=O)C[C@H]1[C@H](OC(=O)c2ccc(-c3ccccc3)cc2)[C@@H](NC(=O)CC(C)C)c2cc(OCCCO)ccc2N1C(=O)Cc1ccc(OC)cc1,0.141
21,COCCOC(=O)N1C(=O)[C@@]2(c3cc(C#CCC(C(=O)OC)C(=O)OC)ccc31)[C@H](C(N)=O)[C@H]1C(=O)O[C@H](c3ccccc3)[C@H](c3ccccc3)N1[C@@H]2c1ccc(OCCO)cc1,0.705
22,C=CCC(OC(C)=O)[C@@H]1[C@@H](N(Cc2ccc(-c3cccc(C(F)(F)F)c3)o2)C(=O)c2cccc3ccccc23)c2cc(OCCCO)ccc2N1C(=O)c1ccc2ccccc2c1 (stereo partly specified),-0.382
23,COC(=O)[C@@]1(Cc2ccccc2)[C@H]2c3cc(C(=O)N4CCCC4)n(Cc4ccc(C(F)(F)F)nc4)c3C[C@H]2CN1C(=O)c1ccccc1,-0.208
24,C=CC[C@@]1(C(=O)O)N=C(c2ccc(OCCCO)cc2)O[C@@H]1c1ccccc1CN=[N+]=[N-],0.461
25,COc1ccc([Si](C)(C)[C@H]2[C@H](CCn3cc([C@H](O)c4ccccc4)nn3)O[C@@]3(C(=O)N(C)c4c(Br)cc(C)cc43)[C@@H]2C)cc1,0.285
26,CC1(C)OC[C@@]23C=C(Br)[C@@H](C[C@H]12)[C@@]1(CO1)C3=O,0.841
